Screens: PubChem BioAssay, several laboratories
tim23-1 inh: growth inhibitors of tim23-1 mutant yeast; S. cerevisiae tim23-1 growth, BacTiter-Glo luminescence, 24 h; inhibition, % at 20 µM; AID 463212; 330,000 tested, 1.3% active;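 active = growth inhibition of the mutant yeast at or above 50%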;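 note: temperature-sensitive mutant grown at 25 °C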
SUMO Mot1 rescue: inhibitors of SUMOylation pathway: yeast Mot1-301 growth rescue | S. cerevisiae Mot1-301 growth rescue, ATP luminescence, 38.5C; percent above DMSO median, 100 means doubled | growth rescue, % at 18.8 µM | 320,000 tested, 1% active;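 active = every valid replicate shows activation above 250% relative to neutral control wells; inactive = the rest, any valid replicate at or below 250%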
TIM10 inh: inhibits growth of TIM10 yeast strain; S. cerevisiae TIM10 strain growth, BacTiter-Glo luminescence, 24 h; inhibition, % at 10 µM; 330,000 tested, 1.4% active; AID 463195;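 active = inhibition of 40% or more at the single tested concentration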;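 note: wild-type TIM10 isogenic control strain grown at permissive 25 °C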
PfHsp90 set2: growth inhibition of yeast expressing Plasmodium Hsp90; 310,000 tested, 0.32% active; S. cerevisiae expressing PfHsp90, BacTiter-Glo ATP, 48 h; yeast lacking PDR1 and PDR3 efflux regulators; inhibition, % at 9.4 µM;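 active = every replicate shows inhibition above about 80%, whatever the replicate mean, limit read from the data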
tim10-1 inh: inhibits growth of tim10-1 mutant yeast. inhibition, % at 20 µM. AID 463190. 330,000 tested, 2.2% active. S. cerevisiae tim10-1 ts strain growth, BacTiter-Glo, 24 h;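 active = inhibition of at least 40%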;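 note: mutant grown at 25 °C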
tim10-1 conf: confirmation of tim10-1 mutant yeast growth inhibitors; inhibition, % at 20 µM; shares compounds with tim10-1 inh; 7,400 tested, 56% active; S. cerevisiae tim10-1 ts strain growth, BacTiter-Glo, 24 h; AID 463213;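 active = inhibition of yeast growth at or above a set limit in either of two repeat tests at 20 µM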;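 note: tim10-1 mutant grown at permissive 25 °C to find synthetic lethal compounds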
Numbers stand for hits; i = inactive; nt = not tested or not shown. Compounds with a hit are over-represented: about 4.4% of the library has one in this group of screens.

SMILES	tim23-1 inh	SUMO Mot1 rescue	TIM10 inh	PfHsp90 set2	tim10-1 inh	tim10-1 conf
O=C(CSc1nnc(-c2ccccn2)n1Cc1ccco1)c1ccccc1	i	i	i	i	i	nt
C=CCN(C(=O)c1cccc(S(=O)(=O)N2CCN(C)CC2)c1)c1nc(-c2ccccc2)cs1	i	i	i	i	50	41
O=S(=O)(Nc1ncccc1O)c1ccc(Cl)cc1	i	i	i	nt	i	nt
Cc1ccc(OCCN(C)C(=O)C2CCC(=O)N(CCCN3CCCC3=O)C2)cc1 (centres undefined)	i	i	i	i	i	nt
O=C(NNC(=S)Nc1cccc(C(F)(F)F)c1)c1cccc(Cl)c1	i	i	i	i	50.1	45.6
CCOC(=O)C1=C(c2ccccc2)O/C(=C(/C#N)C(F)(F)F)S1	i	i	i	nt	47	39
Cn1c2cc(C#N)sc2c2cnn(Cc3ccc(F)cc3)c(=O)c21	i	i	i	i	i	nt
O=S(=O)(Nc1cc(Cl)ccn1)c1ccc(Cl)cc1	i	i	i	i	42.0	i
Cc1cc(NC(=O)Cn2cnc3sc(C)c(C)c3c2=O)no1	i	i	i	nt	i	nt
CCOC(=O)C1CCN(C(=O)c2cc(S(=O)(=O)N3CCOCC3)ccc2C)CC1	i	i	i	i	i	nt
CCOc1ccc(NS(=O)(=O)c2cccc(C(=O)NCC3(N(C)C)CCCCC3)c2)cc1	i	nt	i	nt	i	nt
COc1ccccc1N(CC(=O)Nc1ccc(Br)cc1F)S(=O)(=O)c1cccs1	i	nt	i	nt	i	nt
CC1=CC(C)(C)N2C(=O)C3(SCC(=O)N3c3ccc(O)cc3)c3cc(C)cc1c32 (centres undefined)	i	i	i	i	43	i
N#Cc1c(-c2ccc(F)cc2)nc2n(c1=O)CCS2	i	i	i	i	i	nt
CN(CC1COc2ccccc2O1)C(=S)Nc1ccccc1 (centres undefined)	i	i	i	i	42	i
CCC(C)Nc1nc(N)c([N+](=O)[O-])c(Nc2cc(OC)ccc2OC)n1 (centres undefined)	i	i	i	i	40	i
CC1CCC2C(=O)N(c3cc(Cl)ccc3OC(=O)c3ccco3)C(=O)C2C1 (centres undefined)	i	nt	i	i	40.7	34.0
COc1ccc(CNC(=O)CSCc2cnn(-c3ccccc3)c2-n2cccc2)cc1	i	i	i	nt	43.8	i
Cc1ccc(C(C)C)c(OCCCN2C(=O)NC(C)(C)C2=O)c1	i	nt	i	nt	43	i
COCCNC(=O)/C(C#N)=C/C=C/c1ccccc1	i	i	i	i	i	nt
Cc1ccc2sc(N(CCCN(C)C)C(=O)c3ccc(S(=O)(=O)N4CCc5ccccc5C4)cc3)nc2c1C	i	i	i	i	40	i
CCOc1ccc(/C=C(\C#N)C(=O)Nc2cccnc2)cc1	i	i	i	i	i	nt
COc1ccc(-c2cn(-c3ccc(OC)cc3)c3[n+]2-c2ccccc2CC3)cc1	i	i	i	i	53	40
O=C(NNC(=S)Nc1cccc(C(F)(F)F)c1)c1ccccc1Cl	i	i	i	i	i	nt
O=C(CCNC(=O)N1CC(=O)Nc2ccccc21)Nc1ccc(F)c(Cl)c1	i	i	i	i	i	nt
SMILES	tim23-1 inh	SUMO Mot1 rescue	TIM10 inh	PfHsp90 set2	tim10-1 inh	tim10-1 conf
Cc1cc(Nc2ccc(Cl)cc2)nc(-c2ccccc2O)n1	i	i	i	i	i	nt
Cn1ncc(Br)c1C(=O)N/N=C/c1ccc(OS(=O)(=O)c2ccccc2)cc1	i	i	i	nt	45.3	i
Cn1c(=O)n(C/C=C/c2ccccc2)c(=O)c2c1nc1n2CCCN1c1ccc(F)cc1	i	i	i	i	46	i
C/C(=N\OC(=O)NC(C)C)c1sc(-c2ccc(Cl)cc2)nc1C	i	i	i	i	45	42
Cc1cc(OCCOc2cccc3cccnc23)cc(C)c1Cl	i	i	i	i	41.3	i
CN1C[C@@H]2C(c3ccccc3)C3(c4ccccc4)CC2(C3)[C@H]1c1ccccc1 (some centres undefined)	i	i	i	i	52	32
COC(=O)c1cc(Br)ccc1NC(=O)CSCc1c(C)noc1C	i	i	i	nt	i	nt
Cc1cc(OCc2cc(C(=O)N(C)C(C)c3ccccn3)no2)cc(C)c1Cl (centres undefined)	i	i	i	i	41	i
O=C(NC1CCCCC1)c1ccc([N+](=O)[O-])o1	i	i	i	i	51	36
CO/N=C/CC(=O)c1cnc(-c2ccc(Cl)cc2)s1	i	i	i	i	40.9	i
S=C(NCc1ccco1)N1CCN(c2ccc(Cl)cc2)CC1	i	i	i	i	49	i
O=C(CCNc1ccc(Cl)c(C(F)(F)F)c1)c1ccco1	i	i	i	i	43	i
Cc1ccc(S(=O)(=O)N2C[C@@H]3[C@H]4CC[C@H](C4)[C@@H]3[C@@H](C)[C@@H]2C2CCCCC2=O)cc1 (some centres undefined)	i	nt	i	i	i	nt
COCCNC(=O)c1c(N)n(CCC2=CCCCC2)c2nc3ccccc3nc12	i	i	i	i	43	i
C/C(CC(=O)Nc1ccc(N(C)C)cc1)=N\NC(=O)c1ccccn1	i	i	i	i	49	32
CCOc1ccc2oc(-c3ccccc3)c(C(=O)N(C)C)c2c1	i	i	i	i	i	nt
O=C(Nc1cccc(-c2nc3ccccc3[nH]2)c1)c1cccc(NC(=O)c2ccco2)c1	i	i	i	i	i	nt
O=C(NC1CCCc2ccccc21)C1CCN(S(=O)(=O)c2ccccc2)CC1 (centres undefined)	i	i	i	i	40.1	i
Cc1ccc(F)cc1NC(=S)NCCc1ccccc1	i	i	i	i	45	i
Cc1ccc(CNc2nc(C)cs2)cc1	i	i	i	i	i	nt
CC(C)(C)N(Cc1ccccc1)C(=O)COC(=O)c1ccc2ccccc2n1	i	i	i	i	i	nt
O=P(OC1CCCCC1)(OC1CCCCC1)C(O)c1c(Cl)cccc1Cl (centres undefined)	i	i	i	i	43	i
S=C(NCc1ccccc1)N1CCN(C2CCCCC2)CC1	i	i	i	i	i	nt
CC(OC(=O)CCC(=O)c1cccs1)C(=O)NC1CCCCC1C (centres undefined)	i	i	i	i	i	nt
CC(C)=CC(=O)N1CCCC(N2CCN(c3ccccc3C)CC2)C1 (centres undefined)	i	i	i	i	i	nt
COc1cc(C(=C(CC(=O)O)C(=O)O)c2ccc3c(c2)OCO3)cc(OC)c1OC	nt	nt	nt	i	nt	nt
CCCN=C1N(CC)C[C@@H]2[C@@H]3C(=O)N(C)C(=O)[C@@H]3[C@](CC)(C(=O)OC)N12	i	nt	i	i	i	nt
COc1ccccc1CC(=O)OC(C)C(=O)Nc1ccc(S(=O)(=O)N2CCCCC2)cc1 (centres undefined)	i	i	i	i	i	nt
CN(C)S(=O)(=O)c1cccc(NC(=O)COc2cccc3ccccc23)c1	i	nt	i	nt	41.1	32.7
CC(=O)NC(=S)Nc1ccccc1N1CCCCC1	i	i	i	i	43	i
